Screening results (PubChem BioAssay)
TDP1 cell noCPT = qHTS for Inhibitors of human tyrosyl-DNA phosphodiesterase 1 (TDP1): qHTS in cells in absence of CPT | Potency, µM (series often up to 46.2 µM), for inactives: top-dose activity change, negative = growth inhibition, usual class: inhibitors | DT40 Tdp1-/- hTDP1 cells, no CPT, ATP luminescence, 48 h | AID 686978, 2013 | 420,000 compounds, 15% hits; note: potency is the fitted concentration of half-maximal effect; nearly all actives have a fitted effect of over 55% in size
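Camptothecin absent (DMSO only). Human TDP1-complemented DT40 knockout cells, 400 cells/well, 37 °C for minimum 48 hr; ATP measured via CellTiter-Glo, 30 min dark incubation, luminescence.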
ELG1 DNA repair = ELG1-dependent DNA repair inhibition; 330,000 compounds, 2.3% hits; HEK293T ELG1-luciferase reporter, luminescence, 16 h; DNA damage induced by 5-fluorouridine; Potency, µM (doses to about 46.1 µM), without a hit: at the top dose activity change, negative = inhibition, hits mostly inhibitors; note: potency is the fitted concentration of half-maximal effect; nearly all actives have a fitted effect of over 55% in size
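Step one: seed 2,000 cells per well. Step two: pin-transfer compound or DMSO alongside 5-fluorouridine. Step three: incubate 16 hr, 37 °C, 5% CO2. Step four: add ONE-Glo, wait 30 min, read luminescence.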
IL-1B inflam inh = inhibitors of inflammasome signaling (IL-1 beta secretion); activity change, % at 57.5 µM; 360,000 compounds, 4.7% hits; THP-1 LPS/ATP IL-1B secretion, AlphaLISA, 16 h; stronger effect = lower value; AID 743279; in the data active = activity change below about -50%; inconclusive = mostly about -30% to -49%
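Secreted IL-1B measured by AlphaLISA bead assay after 16 h compound exposure of THP-1 cells; compounds (final up to 57.5 uM) added 1 h before LPS (250 ng/mL) and ATP (1.25 mM) stimulation; lower signal means less secretion.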
HT1080-NT tox = kills 2HG-producing HT-1080-NT fibrosarcoma cells; HT-1080-NT fibrosarcoma viability, CellTiter-Glo ATP luminescence, 48 h; Potency, µM (doses to about 46.1 µM), for inactives: top-dose activity, negative = less viability, most hits filed as cytotoxic; 360,000 compounds, 1.6% hits;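 note: NT is the 2HG producing partner of a matched IDH1 knockdown line; potency is the fitted concentration of half-maximal effect; 0% = DMSO-treated cells and -100% = media-only wells without cells; nearly all actives have a fitted effect of over 55% in size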
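A 48-hour cytotoxicity screen used HT-1080-NT cells plated 2 hours before compound delivery. ATP-based CellTiter-Glo luminescence measured viability, normalized to DMSO and no-cell controls.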
TDP1 cell CPT = growth inhibition of DT40 Tdp1-/-;hTDP1 cells with camptothecin (screen for TDP1 inhibitors). chicken DT40 Tdp1-/-;hTDP1 cells + 20 nM CPT, ATP luminescence, 48 h. Potency, µM (titrated, usually from 46.2 µM), inactives show at the highest dose activity change, negative = growth inhibition, most hits filed as inhibitors. 420,000 compounds, 12% hits. AID 686979; note: potency is the fitted concentration of half-maximal effect; nearly all actives have a fitted effect of over 55% in size
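Chicken DT40 Tdp1-/- cells stably complemented with human TDP1 were seeded at 400 cells/well in medium containing 20 nM camptothecin, exposed to pin-transferred compounds, and grown at 37 °C for at least 48 hr. Viability was read as ATP luminescence.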
HT1080 IDH1KD tx = HT-1080 IDH1 knockdown cell toxicity (counter line) | HT-1080 IDH1 knockdown viability, ATP luminescence, 48 h | Potency, µM (titrated, usually from 46.1 µM), for the others: at the highest dose activity, negative = toxicity, actives largely listed as cytotoxic | 360,000 compounds, 2% hits | AID 686971;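 note: potency is the fitted concentration of half-maximal effect; 0% = DMSO wells and -100% = cell-free medium wells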
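Viability of IDH1-knockdown HT-1080 fibrosarcoma cells was assessed by CellTiter-Glo after 48 h at 37 °C with titrated compound; concentration-effect curves were classified by fit quality and response size.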
An asterisk follows results filed as active; ? = inconclusive; · = not tested or not shown. Most compounds without a hit are left out; they make up all but 19% or so of the library. Unless noted, calls come from the whole dose curve; as a rule, active = well fitted curve in the direction sought with a large enough effect; inconclusive = small, poorly fitted or top-dose-only effect, or another doubt; inactive = no such curve, though single readings can be large; an effect the other way counts as inactive or inconclusive. Unless noted, % is set by controls: 0 for no effect and ±100 for the full control effect.

SMILES	TDP1 cell noCPT	ELG1 DNA repair	IL-1B inflam inh	HT1080-NT tox	TDP1 cell CPT	HT1080 IDH1KD tx
COc1ccc(-c2cc(C(=O)Nc3ccc(C)c(C)c3)no2)cc1	?	6.9%	15.0	4.8%	?	17.9%
O=C(NCCN1CCCC(O)C1)c1cc(COc2cccc(C(F)(F)F)c2)on1 (stereo unspecified)	?	·	19.6	-14.9%	-25.5%	4.7%
NC(=O)CSc1oc(-c2ccco2)nc1S(=O)(=O)c1ccc(F)cc1	1.8%	0.7%	3.5	9.1%	6.6%	15.5%
Cc1ccc2c(c1Br)/C(=N/N1C(=O)c3ccccc3C1=O)C(=O)N2	23.1µM*	?	-12.8	10.6%	20.6µM*	11.8%
O=C(C1=C[C@H](c2csc3ccccc23)C[C@H](OCc2ccc(CO)cc2)O1)N1CCN(Cc2ccc3c(c2)OCO3)CC1	?	?	?	-12.0%	16.4µM*	-1.1%
COc1cccc(CNC(=O)C2CCN(c3ncnc4c3nc3n4CCCCC3)CC2)c1	?	8.2%	5.6	1.3%	-28.6%	-0.2%
Cn1cccc1Cc1nnc(SCC(=O)NCc2ccccc2)n1-c1ccc(F)cc1	?	3.5%	?	2.5%	16.4µM*	9.8%
C/C(=N/NC(=O)C1COc2ccccc2O1)c1ccc(Br)s1 (stereo unspecified)	-6.2%	-1.1%	0.8	?	0.2%	15.7%
Cc1csc(N2C(=O)C3C4CCC(O4)C3C2=O)n1 (stereo unspecified)	-8.4%	·	1.8	17.4%	7.2%	0.0%
CC(C)(O)c1[nH]c2cc(C(F)(F)F)ccc2c1C(C)(C)O	-29.8%	11.7%	14.3	0.6%	?	-0.9%
COc1ccc(NC(=O)c2cccc(N3CCCS3(=O)=O)c2)c(OC)c1	11.8%	·	·	·	-23.7%	·
CCn1c(COc2ccccc2C)nnc1SCC(=O)N1CCN(c2ccccc2)CC1	23.1µM*	?	-13.4	?	?	-22.0%
CC(=O)c1cccc(NC(=O)CSc2nnc(C(C)N(C)C)n2Cc2ccccc2)c1 (stereo unspecified)	23.1µM*	-15.2%	8.0	5.9%	?	3.5%
CSc1ccccc1C(=O)C1CCCN(C(=O)c2ccc(N3CCOCC3)cc2)C1 (stereo unspecified)	?	?	-7.9	-19.2%	?	-13.3%
O=C(NCc1nc2ccccc2[nH]1)C1=C[C@H](C2CC2)C[C@H](OCCCCO)O1	-8.4%	4.3%	22.9	-0.7%	-5.0%	5.8%
O=C(NCc1ccc(F)cc1)c1ccc2c(c1)N(Cc1ccc(F)cc1Cl)C(=O)CS2	-23.9%	·	·	·	4.7%	·
Cc1cc(C)c(C(=O)NC2CCCc3c2cnn3-c2ccc(C)c(C)c2)c(=O)[nH]1 (stereo unspecified)	-11.8%	?	8.0	-7.9%	-12.2%	-19.7%
O=C(CCl)Nc1c2c(nn1-c1ccccc1)CSC2	14.6µM*	?	-96.5*	?	20.6µM*	?
c1ccc(-c2nc(NCCCn3ccnc3)c3oc4ccccc4c3n2)cc1	?	?	-78.8*	?	?	?
Cc1ccccc1CN1C(=O)c2ccccc2S(=O)(=O)c2ccc(C(=O)OCC3CCCO3)cc21 (stereo unspecified)	-20.3%	·	·	·	-7.3%	·
CC(=O)[C@]1(O)Cc2c(O)c3c(c(O)c2[C@@H](O[C@H]2C[C@H](N)[C@H](O)[C@H](C)O2)C1)C(=O)c1ccccc1C3=O	0.0073µM*	·	-105.8*	3.26µM*	0.146µM*	0.326µM*
COC(=O)C1=CN(CCOC23CC4CC(CC(C4)C2)C3)C=C(C(=O)OC)C1c1ccsc1	11.6µM*	?	-27.0	?	?	?
O=C(c1cccc(S(=O)(=O)N2CCc3ccccc3C2)c1)N1CCN(c2ccccc2)CC1	?	?	-9.2	-0.2%	?	-22.3%
COC(=O)c1ccc(NC(=O)C(=O)NCCc2sc(-c3cccc(F)c3)nc2C)cc1	?	·	·	·	11.6µM*	·
